# Records with an inconclusive call do not appear. A call without a number means that no potency is given here. A number with no mark means an inactive call. Activity calls are given as the source filed them. Calls come from the whole dose curve; as a rule, active = well fitted cell-killing curve with a large enough effect in the repeat runs; inconclusive = weak or mixed curves, or effect the other way; inactive = flat fitted curve, though single readings scatter.
# Test: Caspase-3/7 induction in HepG2 cells by small molecules, qHTS cell viability counter screen (AID 1346981); note: nearly all actives have a fitted effect of over 30% in size
# Details: CellTiter-Fluor fluorescence, 17 h; series mostly up to 92.4 µM
# From the text: U.S. Tox21 Program National Center for Advancing Translational Sciences [NCATS] NIH Chemical Genomics Center [NCGC] U.S. Environmental Protection Agency [EPA] National Institutes of Environmental Health Sciences [NIEHS] National Toxicology Program [NTP] U.S. Food and Drug Administration [FDA] Tox21 Assay Overview: Apoptosis is a process of programmed cell death and plays a central role in the development of multicellular organisms. It is a highly regulated process and induces cell death by activating caspases, which are the members of cysteine aspartic acid-specific protease (caspase) family. Caspases involved in apoptosis are classified by their mechanism of action as initiator caspases (caspase-2, -8, -9 and -10) and executioner caspases (caspase-3, -6, and -7). Inhibition of apoptosis results in number of cancers, autoimmune diseases, inflammatory diseases and viral infection. To identify small molecule compounds that induce apoptosis, a homogeneous, luminescent Caspase-Glo 3/7 assay was used. Wild type HepG2 cells were used to screen Tox21 libraries for identifying caspase-3/7 activity inducers. Also cytotoxicity of the compounds was tested in parallel by measuring the cell viability using CellTiter-Fluor assay system in the same wells.
# Tox21 Assay Protocol Summary: HepG2 cells were dispensed at 2,000 per well in 5uL of culture medium into white solid bottom 1536-well plates (Corning Life Sciences, Corning, NY) using a Multidrop Combi (Thermo Scientific, Waltham, MA) dispenser. The assay plates were incubated at 37 C and 5% CO2 for 5hr, and then 23nL of compounds dissolved in DMSO and positive control were transferred using a Pintool station ([…], San Diego, CA). The assay plates were incubated at 37C and 5% CO2 for 17hr. For cytotoxicity read, after 16hr incubation at 37C, 1uL CellTiter-Fluor reagent (Promega Corporation, Madison, WI) was added to each well of the assay plates using Flying Reagent Dispenser (FRD, Aurora Discovery, San Diego, CA). After 1hr incubation at 37C and 5% CO2, the fluorescence signal was quantified using a ViewLux plate reader (PerkinElmer, Shelton, CT).
# Potency is the fitted concentration of half-maximal effect.
SMILES,Potency,"activity change, negative = cytotoxicity"
Cn1cc(S(C)=O)c(=O)c2ccc(F)cc21 (stereo not given),inactive,
O=C(c1ccccc1)C1CCCCC1,inactive,
CCC(C)S (stereo not given),,-0.646% [at 3.27 µM]
CN1CC(=O)NC1=N,inactive,
OCCOc1ccc(OCCO)cc1,inactive,
C=C(C)C(=O)OCCCCCCCC(C)C,1380 nM (active),
CC(=O)c1ccccc1O,inactive,
Nc1c[n+](N2CCOCC2)no1,inactive,
O=C1CCCCCCCCCCCN1,inactive,
O=c1n(CCO)c(=O)n(CCO)c(=O)n1CCO,inactive,
C=CCOCC(CC)(CO)COCC=C,inactive,
O=c1cc(-c2ccccc2)oc2ccccc12,inactive,
O=[N+]([O-])c1ccc(F)cc1F,inactive,
O=Cc1cccc([N+](=O)[O-])c1,inactive,
CCN(CC)CCNC(=O)c1cc(S(C)(=O)=O)ccc1OC,inactive,
NCCc1cnc[nH]1,inactive,
CC(=O)OCC(=O)[C@@]1(O)CCC2C3CCC4=CC(=O)CC[C@]4(C)C3[C@@H](O)C[C@@]21C (stereo not given in full),inactive,
CCN1CCC[C@H]1CNC(=O)c1cc(S(N)(=O)=O)ccc1OC,inactive,
C=C(C)CS(=O)(=O)O,inactive,
Nc1cc(=O)[nH]c(N)n1,inactive,

SMILES,Potency,"activity change, negative = cytotoxicity"
NC(CSCC(=O)O)C(=O)O (stereo not given),inactive,
CCO/C([O-])=N/c1c[n+](N2CCOCC2)no1,inactive,
COC(=O)c1ccc(C)cc1C1=NC(C)(C(C)C)C(=O)N1 (stereo not given),inactive,
CN1N=C(C(N)=O)CCC1=O,inactive,
CC(=O)CC(C)C,inactive,
C=COCC1CCC(CO)CC1 (stereo not given),inactive,
CC/C=C\CCOC(C)=O,inactive,
CS(=O)(=O)O,inactive,
CCn1ccnc1CC1COc2ccccc2O1 (stereo not given),inactive,
CCN1CCC[C@H]1CNC(=O)c1c(O)c(Cl)cc(Cl)c1OC,inactive,
COC(=O)CCSCCC(=O)OC,inactive,
CC(=O)N(CC(O)CO)c1c(I)c(C(=O)NCCO)c(I)c(C(=O)NCC(O)CO)c1I (stereo not given),inactive,
CCS(=O)(=O)c1ccc(OC)c(C(=O)OC)c1,inactive,
CN1CCC(=C2c3ccccc3CC(=O)c3sccc32)CC1,inactive,
CC(=O)OCC(=O)[C@@]1(O)CC[C@H]2[C@@H]3CCC4=CC(=O)CC[C@]4(C)[C@H]3C(=O)C[C@@]21C,inactive,
Cc1c(O)cccc1O,inactive,
O=C[C@H](O)[C@@H](O)[C@H](O)[C@H](O)CO,inactive,
CCCc1cc(C(N)=S)ccn1,inactive,
C=CCCCCCCCCC=O,inactive,
c1cnc(N2CCN(Cc3ccc4c(c3)OCO4)CC2)nc1,inactive,
